# Records with an inconclusive call do not appear. Entries that show only a call come without a potency. Active and inactive are the calls of the source. Unless noted, calls come from the whole dose curve.
# Experiments:
# [1] = target: Glucocorticoid receptor (Homo sapiens) (UniProt P04150); test: qHTS assay to identify small molecule agonists of the glucocorticoid receptor (GR) signaling pathway (AID 720691; active = well fitted activation curve with a large enough effect in the signal ratio in the repeat runs, not every such curve was filed as active; the % refers to the signal ratio)
# Chain of Glucocorticoid receptor (Homo sapiens) (P04150 whole entry, looked up): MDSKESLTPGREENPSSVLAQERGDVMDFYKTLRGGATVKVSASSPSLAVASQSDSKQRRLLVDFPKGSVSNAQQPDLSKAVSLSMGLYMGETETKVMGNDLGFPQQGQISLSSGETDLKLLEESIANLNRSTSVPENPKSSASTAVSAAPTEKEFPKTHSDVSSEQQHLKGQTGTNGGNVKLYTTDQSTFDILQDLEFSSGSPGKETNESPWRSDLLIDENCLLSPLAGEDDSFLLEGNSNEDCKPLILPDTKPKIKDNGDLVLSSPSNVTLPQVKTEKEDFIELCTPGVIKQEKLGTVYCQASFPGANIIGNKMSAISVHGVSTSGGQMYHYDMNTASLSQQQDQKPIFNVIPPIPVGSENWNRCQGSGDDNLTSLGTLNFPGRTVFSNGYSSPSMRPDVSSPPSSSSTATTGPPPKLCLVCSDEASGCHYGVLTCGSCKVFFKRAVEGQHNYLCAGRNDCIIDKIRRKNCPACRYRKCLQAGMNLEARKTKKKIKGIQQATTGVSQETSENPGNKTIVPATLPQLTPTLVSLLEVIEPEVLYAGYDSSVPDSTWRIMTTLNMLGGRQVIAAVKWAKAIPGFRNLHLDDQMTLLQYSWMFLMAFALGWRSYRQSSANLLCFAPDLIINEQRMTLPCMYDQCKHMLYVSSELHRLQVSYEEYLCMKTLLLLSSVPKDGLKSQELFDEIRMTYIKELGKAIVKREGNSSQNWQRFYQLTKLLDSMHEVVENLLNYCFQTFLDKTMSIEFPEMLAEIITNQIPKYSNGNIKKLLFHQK
# How it was run: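 A HeLa cervical cancer line expressing GR and a glucocorticoid response element-driven beta-lactamase gene is treated with compounds for 18 h; LiveBLAzer B/G FRET substrate is then applied and fluorescence read.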
# [2] = target: Androgen receptor (Homo sapiens) (UniProt P10275); test: qHTS assay to identify small molecule antagonists of the androgen receptor (AR) signaling pathway using the MDA cell line (AID 743042; active = well fitted curve in the direction sought with a large enough effect in the repeat runs; an effect the other way counts as inactive or inconclusive; note: nearly all actives have a fitted effect of over 55% in size; note: potency is the fitted concentration of half-maximal effect)
# Chain of Androgen receptor (Homo sapiens) (P10275 whole entry, looked up): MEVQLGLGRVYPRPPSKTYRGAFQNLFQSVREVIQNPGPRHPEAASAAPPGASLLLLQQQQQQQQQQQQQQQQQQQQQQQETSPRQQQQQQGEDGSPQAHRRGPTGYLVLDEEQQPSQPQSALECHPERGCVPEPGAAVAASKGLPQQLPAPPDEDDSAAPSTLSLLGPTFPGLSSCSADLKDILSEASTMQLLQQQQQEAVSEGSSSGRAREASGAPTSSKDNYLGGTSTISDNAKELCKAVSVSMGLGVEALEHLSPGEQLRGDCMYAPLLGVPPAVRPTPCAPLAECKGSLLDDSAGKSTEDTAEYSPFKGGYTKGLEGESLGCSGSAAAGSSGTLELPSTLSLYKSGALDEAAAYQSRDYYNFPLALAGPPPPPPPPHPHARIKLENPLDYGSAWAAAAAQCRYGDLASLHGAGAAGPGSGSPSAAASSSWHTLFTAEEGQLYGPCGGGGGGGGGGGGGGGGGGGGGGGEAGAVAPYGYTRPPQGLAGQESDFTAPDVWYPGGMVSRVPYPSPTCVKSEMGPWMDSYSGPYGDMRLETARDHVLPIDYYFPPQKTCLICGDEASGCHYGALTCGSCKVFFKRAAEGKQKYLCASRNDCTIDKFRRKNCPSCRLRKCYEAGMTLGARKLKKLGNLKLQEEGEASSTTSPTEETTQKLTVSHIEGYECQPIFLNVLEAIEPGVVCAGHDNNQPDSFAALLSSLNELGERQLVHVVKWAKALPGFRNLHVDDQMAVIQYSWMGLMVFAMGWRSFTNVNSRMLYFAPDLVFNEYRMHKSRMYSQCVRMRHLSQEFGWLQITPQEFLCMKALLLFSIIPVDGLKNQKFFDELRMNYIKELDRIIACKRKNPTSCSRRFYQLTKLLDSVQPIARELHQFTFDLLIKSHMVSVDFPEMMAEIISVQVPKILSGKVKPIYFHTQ
# How it was run: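 MDA-kb2 breast carcinoma cells carrying MMTV-luciferase (AR/GR responsive) were co-treated with compounds and the agonist R1881 for 16 h at 37C. Inhibition read as ONE-Glo luminescence; CellTiter-Fluor fluorescence measured in parallel for cytotoxicity.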
# [3] = target: Glucocorticoid receptor (Homo sapiens) (UniProt P04150); test: qHTS assay to identify small molecule antagonists of the glucocorticoid receptor (GR) signaling pathway (AID 720692; active = well fitted inhibition curve with a large enough effect in the signal ratio in the repeat runs, not every such curve was filed as active; the % refers to the signal ratio; note: potency is the fitted concentration of half-maximal effect)
# How it was run: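 GRE-bla HeLa line, dex-stimulated (5 nM final). Compound exposure 18 h, 37 C. Beta-lactamase FRET read after 2 h RT substrate.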
# [4] = qHTS assay to identify small molecule antagonists of the estrogen receptor alpha (ER-alpha) signaling pathway using the BG1 cell line in the presence of 0.1 nM 17-beta-estradiol - cell viability counter screen (AID 1259241; active = well fitted curve in the direction sought with a large enough effect in the repeat runs; an effect the other way counts as inactive or inconclusive; note: nearly all actives have a fitted effect of over 40% in size)
# How it was run: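 In this screen, hormone-deprived VM7Luc4E2 cells were seeded at 4,000 per well, dosed with compound and 0.1 nM estradiol final, and incubated 22 hr at 37C and 5% CO2; fluorogenic live-cell protease signal reported viability.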
# [5] = qHTS assay to identify small molecule antagonists of the androgen receptor (AR) signaling pathway using the MDA cell line in the presence of 0.5 nM R1881 - cell viability counter screen (AID 1259242; active = well fitted curve in the direction sought with a large enough effect in the repeat runs; an effect the other way counts as inactive or inconclusive; note: nearly all actives have a fitted effect of over 45% in size)
# How it was run: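 Human breast carcinoma MDA-kb2 cells, cultured without CO2, receive compounds alongside 0.5 nM (final) R1881 agonist. After 16 hr at 37C, viability is taken as live-cell protease signal.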
# [6] = qHTS assay for small molecule agonists of the p53 signaling pathway (AID 651631); note: nearly all actives have a fitted effect of over 15% in size; note: potency is the fitted concentration of half-maximal effect
# How it was run: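 Beta-lactamase reporter activity under p53 response elements was quantified in HCT-116 cells by FRET fluorescence, following 16 h incubation with test compounds at 37 °C and 2 h substrate development at room temperature.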
# [7] = target: Androgen receptor (Homo sapiens) (UniProt P10275); test: qHTS assay to identify small molecule agonists of the androgen receptor (AR) signaling pathway (AID 743036; active = well fitted activation curve with a large enough effect in the signal ratio in the repeat runs, with a control signal flat, not every such curve was filed as active; the % refers to the signal ratio)
# How it was run: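 Following a 4 h settling period, AR-UAS-bla HEK293 cells were dosed with compounds for 16 h at 37C. A 2 h room-temperature incubation with LiveBLAzer B/G FRET substrate preceded the fluorescence measurement.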
# [8] = target: Androgen receptor (Homo sapiens) (UniProt P10275); test: qHTS assay to identify small molecule agonists of the androgen receptor (AR) signaling pathway using the MDA cell line (AID 743040; active = well fitted curve in the direction sought with a large enough effect in the repeat runs; an effect the other way counts as inactive or inconclusive; note: nearly all actives have a fitted effect of over 20% in size; note: potency is the fitted concentration of half-maximal effect)
# How it was run: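 Testing was done with the MDA-kb2 AR-luc line, a human breast carcinoma stably transfected with MMTV-luciferase containing AR and GR response elements. Cells were exposed 16 h at 37C before ONE-Glo luminescence detection.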
# [9] = qHTS assay to identify small molecule antagonists of the estrogen receptor alpha (ER-alpha) signaling pathway using the BG1 cell line (AID 743080);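 note: BG1 cells stimulated with 17beta-estradiol alongside compound; nearly all actives have a fitted effect of over 25% in size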; note: potency is the fitted concentration of half-maximal effect
# How it was run: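 Readout is ONE-Glo luminescence, taken 30 min at room temperature after reagent addition, preceded by a CellTiter-Fluor viability read; BG1-Luc-4E2 cells had received compound and 17beta-estradiol for 21.5 h at 37 C.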
compound,measurement,setting,value
CC(=O)O[C@H]1C[C@H](O[C@H]2[C@@H](O)C[C@H](O[C@H]3[C@@H](O)C[C@H](OC4CC[C@@]5(C)[C@H](CC[C@@H]6[C@@H]5CC[C@]5(C)[C@@H](C7=CC(=O)OC7)CC[C@]65O)C4)O[C@@H]3C)O[C@@H]2C)O[C@H](C)[C@H]1O[C@@H]1O[C@H](CO)[C@@H](O)[C@H](O)[C@H]1O (some centres undefined),Potency,[1],inactive
same,Potency,[2],1.68 µM (active)
O=S(=O)(O)c1cc(O)ccc1O,Potency,[1],inactive
same,Potency,[3],inactive
same,Potency,[4],inactive
same,Potency,[5],inactive
Cc1ccccc1-n1c(CF)nc2ccc(N)cc2c1=O,Potency,[6],inactive
same,Potency,[7],inactive
same,Potency,[8],26.6 µM (active)
same,Potency,[2],inactive
CC(C)(O)[C@@H]1[C@H]2OC(=O)[C@@H]1[C@]1(O)C[C@H]3O[C@]34C(=O)O[C@H]2[C@]14C,Potency,[6],inactive
same,Potency,[1],inactive
same,Potency,[3],inactive
CCC1(CC)C(=O)NC(=O)N(C)C1=O,Potency,[6],inactive
same,Potency,[1],inactive
same,Potency,[3],inactive
same,Potency,[9],inactive
C[C@@H](CO)NC(=O)[C@@H]1C=C2c3cccc4[nH]cc(c34)C[C@H]2N(C)C1,Potency,[6],inactive
same,Potency,[1],inactive
same,Potency,[3],inactive
same,Potency,[8],26.6 µM (active)
same,Potency,[2],inactive
CC1(C)S[C@@H]2[C@H](N)C(=O)N2[C@H]1C(=O)O,Potency,[6],inactive
same,Potency,[3],inactive
same,Potency,[7],inactive
same,Potency,[8],inactive
same,Potency,[2],inactive
same,Potency,[9],inactive
CC(=O)O[C@H]1CC[C@H]2[C@@H]3CCC4=CC(=O)CCC4=C3C=C[C@]12C,Potency,[6],inactive
same,Potency,[1],inactive
same,Potency,[3],2.68 µM (active)
same,Potency,[8],0.0017 µM (active)
same,Potency,[2],inactive
same,Potency,[9],inactive
CC1(C)[C@H](C=C(Cl)Cl)[C@H]1C(=O)OCc1c(F)c(F)cc(F)c1F,Potency,[1],inactive
same,Potency,[3],inactive
same,Potency,[9],inactive
COC(COC(N)=O)C1=C(N2CC2)C(=O)C(C)=C(N2CC2)C1=O (centres undefined),Potency,[6],0.298 µM (active)
same,Potency,[1],inactive
same,Potency,[8],inactive
same,Potency,[2],1.33 µM (active)
same,Potency,[9],0.531 µM (active)
O=C(OCCN1CCCCC1)C(O)(c1ccccc1)c1ccccc1,Potency,[9],inactive
CNC1(c2ccccc2Cl)CCCCC1=O (centres undefined),Potency,[6],inactive
same,Potency,[3],inactive
same,Potency,[9],inactive
CN1c2ccccc2C(NCCCCCCC(=O)O)c2ccc(Cl)cc2S1(=O)=O (centres undefined),Potency,[1],inactive
same,Potency,[9],inactive
Oc1cccc[c]1[Hg][Cl],Potency,[8],inactive
same,Potency,[2],4.22 µM (active)
C[N+]1(C)[C@@H]2CC[C@H]1CC(OC(=O)c1c[nH]c3ccccc13)C2 (some centres undefined),Potency,[1],inactive
same,Potency,[8],inactive
same,Potency,[2],inactive
same,Potency,[9],inactive

# From PubChem BioAssay (Tox21)
